Out of some 190,000 compounds screened, about 1,300 (0.68%) were called active. Rule as the data show it: active = inhibition above about 50%; inactive = the rest. Shown is part of a subset that was picked to be rich in actives.
These compounds were tested against Mannose-6-phosphate isomerase (Homo sapiens) (UniProt P34949) (assay: human PMI inhibitors, high substrate, primary screen, biochemical, fluorescence intensity, high mannose 6-phosphate (AID 1220)). Settings: recombinant PMI enzyme, coupled fluorescence intensity; at 20 µM; active compounds read high.
Chain of Mannose-6-phosphate isomerase (Homo sapiens) (P34949 whole entry, looked up): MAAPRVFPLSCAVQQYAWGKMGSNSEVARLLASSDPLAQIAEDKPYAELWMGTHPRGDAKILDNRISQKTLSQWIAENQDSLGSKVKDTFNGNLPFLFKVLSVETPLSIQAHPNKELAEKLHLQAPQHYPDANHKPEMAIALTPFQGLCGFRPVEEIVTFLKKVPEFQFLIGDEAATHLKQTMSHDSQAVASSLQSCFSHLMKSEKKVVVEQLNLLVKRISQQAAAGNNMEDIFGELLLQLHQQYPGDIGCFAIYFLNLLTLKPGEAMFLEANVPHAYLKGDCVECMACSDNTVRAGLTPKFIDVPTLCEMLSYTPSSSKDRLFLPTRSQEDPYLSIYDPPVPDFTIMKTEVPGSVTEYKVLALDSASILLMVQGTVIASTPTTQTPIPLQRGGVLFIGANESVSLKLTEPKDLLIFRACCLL

inhibition, active:
O=c1[nH]c2ccccc2n2c(-c3ccccc3)nnc12 74.5%, CCOC(=O)c1c(-c2ccsc2)csc1N 59.8%, CCCCOC(=O)c1ccc(NC(=S)NC(=O)c2c(Cl)cnn2C)cc1 62.3%, COc1ccc(N2C(=O)CC(Sc3nc4c(cc3C#N)CCC4)C2=O)cc1 (stereo not drawn) 57.1%, O=C1C=C(N(CCO)Cc2ccccc2)c2ccccc2C1=O 64.6%, O=C(Oc1c(CN2CCOCC2)cc(Cl)c2cccnc12)c1cccs1 56.4%, CCN(CC)CCCNC1=C(Cl)C(=O)c2ccccc2C1=O 58.1%, COc1cc(C(=O)O/N=C2/C=C(C)C(=O)C=C2C)cc(OC)c1OC 53.5%, Cn1c2ccccc2c(=O)n2c(=O)c3ccccc3cc12 54.4%, O=C(NCc1ccccc1)C1=C[C@H](c2ccc3c(c2)OCO3)C[C@H](OCCCCO)O1 64.5%, CCN(CC)c1cccc(OCC(=O)N(C)CCC#N)c1 53.3%, N#CC(C#N)=C1C=C2C=C(N3CCCCC3)CCC2CC1 (stereo not drawn) 58.7%, COc1cc(CN2CCN(Cc3ccc(C)cc3)C(CCO)C2)cc(OC)c1O (stereo not drawn) 61.9%, CN(C)CCCN(C(=O)CCOc1ccccc1)c1nc2c(F)cccc2s1 54.4%, CCOC(=O)c1c(-c2ccco2)csc1N 57.9%, COc1cc(CN2CCN(Cc3ccc(SC)cc3)CC2)cc(OC)c1O 62.1%, Clc1cccc(Cl)c1CNc1ccc(N2CCCC2)cc1 84.4%, Cc1ccc(Cl)cc1NC(=O)C1CCCN(S(=O)(=O)c2c(C)noc2C)C1 (stereo not drawn) 50.2%, CC(C)N1CC=C2C(C#N)=C(N)C(C#N)(C#N)[C@H](c3ccoc3)[C@H]2C1 58.4%, O=C1CN(CC(=O)N2CCCCC2)c2ccccc2O1 51.6%, CCOC(=O)C1=C(CSc2nc(CC)c(C)cc2C#N)OC(N)=C(C#N)C1c1ccc(OC)cc1 (stereo not drawn) 52.3%, COCCCn1c(=N)c(C(=O)NCC2CCCO2)cc2c(=O)n3cccc(C)c3nc21 (stereo not drawn) 53.6%, CCCCN=C1C([N+](=O)[O-])=CC=C2C1=NC1(CCCCC1)N2O 53%

inhibition, inactive:
COc1ccc2c(c1)c1ncn(Cc3ccco3)c(=O)c1n2C 0.7%, COC(=O)c1ccc(NC(=S)NC2c3ccccc3CC2O)cc1 (stereo not drawn) 15.2%, O=C(Nc1cccc(NC(=O)c2ccc3c(c2)OCO3)c1)c1ccccc1 6.5%, CCS(=O)(=O)c1ccc2oc(SCC(=O)Nc3ccc(OC)cc3OC)nc2c1 14.5%, COc1ccc(C(=O)ON=C2C=C(C)C(=O)C(C)=C2)cc1 40.1%, CCC(=O)NCCNc1nc2cc(C)cc(C)c2cc1C#N 12.8%, S=C(Nc1ccccc1Cl)N1CCCC1 13.6%, O=C(O)CC1NC(=O)N(C2CCCCC2)C1=O (stereo not drawn) -10%, CC1CCN(C(c2ccccc2)c2nnnn2C(C)(C)C)CC1 (stereo not drawn) -19.6%, CC1(C)CC(=O)C(C=Nc2ccc(N)cc2)=C(O)C1 33.3%, Cn1c2c(c(=O)n(C)c1=O)C1(C(=O)Nc3ccccc31)C(C#N)=C(N)O2 (stereo not drawn) 47.4%, C/C(=C\C(=S)Nc1ccccc1)Nc1ccccc1 -1.1%, CNc1nc(-c2c[nH]c3ccccc23)cs1 -53.9%, CCOc1cc(NC(=S)NCC2CCCO2)c(OCC)cc1NC(=O)c1ccc(OC)cc1 (stereo not drawn) 35%, CCOC(=O)C1=C(CC)OC(N)=C(C#N)C1c1cccs1 (stereo not drawn) 4.7%, CC(NC(=O)CSCc1ccccc1Br)c1ccccc1 (stereo not drawn) 4.4%, CCc1ccc(-n2c(Cc3ccccc3)n[nH]c2=S)cc1 10.9%, CC(=O)N1CCC(N(CCN2CCOCC2)C(=S)Nc2cccc(C)c2)CC1 -11.5%, CCOC(=O)N1CCN(c2c(NCC3CCN(Cc4cccc(C)c4)CC3)c(=O)c2=O)CC1 8.2%, Cc1cccnc1CCNC(=O)CCc1nnc(CCc2ccccc2)o1 17.7%, Cc1coc2c1c(C)cc1oc(=O)c(Cc3ccccc3)c(C)c12 -11.6%, COc1cc(CN2CCN(c3ccc(C)cc3)CC2)cc([N+](=O)[O-])c1O 10.7%, NC(=O)C1CCN(C(=O)C2CCN(S(=O)(=O)c3ccccc3)CC2)CC1 5%, CC1(C)CC(=O)CC(C2(O)C(=O)N(Cc3ccccc3)c3ccccc32)O1 (stereo not drawn) 0.6%, CCN(CC)c1ccc(/C=N/N2CCN(Cc3ccc(C)cc3)CC2)c(O)c1 30.3%, O=C(O)CCNC(=O)/C(=C/C=C/c1ccccc1)NC(=O)c1ccccc1 -0.9%, CCC(=O)Nc1cc(-c2nn3c(C)nnc3s2)ccc1C 1.7%, CON1C(=O)C(=O)N(OC)C(C)(C)C1(C)C 44.6%, Fc1ccc(C2CCCCN2Cc2nc(CC3CC3)no2)cc1 (stereo not drawn) 1.9%, C=CCSC1=N/C(=C\c2ccc(C)o2)C(=O)S1 7.9%, Cc1ccc(OCC(=O)c2cc(C)n(Cc3cccs3)c2C)c([N+](=O)[O-])n1 26.4%, CCc1cc(=O)oc2cc(C)c3c(C)coc3c12 4.2%, Cc1ccc(-c2nc(N)sc2-c2ccc(C)cc2)cc1 13.6%, O=C(CCNS(=O)(=O)c1cccs1)NC1CCN(Cc2ccccc2)CC1 6.1%, Cc1nnc(NC(=O)CSc2nccn2C)s1 -2.9%, Cc1ccccc1Nc1nnc(SCC(=O)NC(=O)Nc2ccc3c(c2)OCCO3)s1 3.7%, O=C(O)C1C(c2ccccc2)C(C(=O)Oc2ccccc2)C1c1ccccc1 (stereo not drawn) -2.4%, COC(=O)COc1ccc(S(=O)(=O)N2CCN(c3ccccc3)CC2)cc1 -8.3%, CC1(c2ccccc2Cl)NC(=O)N(CC(=O)NCc2ccco2)C1=O (stereo not drawn) -3%, S=C(NCCN1CCOCC1)N/N=C/c1ccccc1 3.7%, CC(=O)Nc1cccc(NC(=S)Nc2ccc(F)c(Cl)c2)c1 41.1%, COCCNC(=O)/C(C#N)=C/c1cc(C)n(C2CCCCC2)c1C -6.4%, Nc1cc(N2CCCC2)c(Cl)cc1[N+](=O)[O-] 25.9%, C=CCc1c(OC)ccc2ccc(=O)oc12 0.3%, COc1ccc(/C=C2\CC/C(=C\c3ccc(OC)c(OC)c3)C2=O)cc1OC 20.6%, COC(=O)c1ccccc1NC(=O)N[C@@H](C)C(=O)OC -13.4%, Cc1nn(-c2ccccc2)c2[nH]c(=O)c(CNCc3ccc4c(c3)OCO4)cc12 2.9%, N#CC1(c2nc3ccccc3[nH]2)CC1c1ccc2c(c1)OCO2 (stereo not drawn) 0.1%, CCCCC1NC(=S)N(C2CCCCC2)C1=O (stereo not drawn) -7.2%, O=C(CCN1C(=O)/C(=C/C=C/c2ccccc2)SC1=S)Nc1cccnc1 1.5%, Cn1c(SCC(=O)c2ccc3c(c2)OCO3)nnc1C1COc2ccccc2O1 (stereo not drawn) 1.3%, CC(C)=CCN1CCN(Cc2cnc(N3CCOCC3)s2)CC1CCO (stereo not drawn) -6.5%, COc1cc2c(cc1NCc1ccc3c(c1)OCO3)oc1ccccc12 32.3%, COc1ccc2o/c(=N/NC(=S)Nc3ccccc3)c(C(N)=O)cc2c1 7.1%, N#CC1=C(N)SC(N)=C(C#N)C1c1c(Cl)cccc1Cl 6%, CCCN1CCN(CCCNC(=S)Nc2ccc(OC)cc2)CC1 6.6%, CCc1cccc(NC(=O)Cn2cc(C=O)c3ccccc32)c1 -9.7%, Cc1cccc(C)c1NC(=O)CC1SC2=NCCN2C1=O (stereo not drawn) 6.8%, CCCOC(=O)c1cc(NC(=O)/C=C/c2ccccc2)ccc1O 14.7%, Cc1cc(NC(c2cccnc2)c2ccc3cccnc3c2O)no1 (stereo not drawn) 40.3%, COc1ccc(CN2CCN(C(=O)CC(C)C)CC2)cc1OC -3.1%, N#Cc1c(NC(=O)CSc2nnc(-c3ccccc3)o2)sc2c1CCCC2 4.2%, N#CC1=C2SCN(Cc3ccco3)CN2C(=O)CC1c1c(F)cccc1Cl (stereo not drawn) -26.5%, CC(=O)c1cc2c(cc1N/C(=N/S(=O)(=O)c1ccc(C)cc1)c1ccc(Cl)cc1)OCO2 7.7%, O=C(CSCc1ccc(Cl)cc1)NCCSCc1ccco1 4%, CC(c1ccccc1)n1cc(C(=O)NCCN2CCOCC2)nn1 (stereo not drawn) -7.2%, O=C(C1CCCCN1S(=O)(=O)c1ccccc1)N1CCN(C(c2ccccc2)c2ccccc2)CC1 (stereo not drawn) 9.8%, O=C(c1cc(F)c(F)cc1Cl)N1CCN(c2ccc([N+](=O)[O-])c3ncccc23)CC1 46.1%, O=C(NCc1ccccn1)c1cccs1 4.7%, CCOC(=O)C1CCN(c2c(NCc3ccc(C(=O)N(C)Cc4ccccc4)cc3)c(=O)c2=O)CC1 -6.2%, Cc1sc2nc(C(C)Nc3ccccc3N3CCOCC3)[nH]c(=O)c2c1C (stereo not drawn) 26.7%, COC(=O)CSc1cc(C)nc2ccc(OC)cc12 7.7%, CC(C)OCCCNC(=O)c1ccc(N(C)S(C)(=O)=O)cc1 6.8%, CCOCCCNc1ncc2c(n1)CC(c1ccc(C)cc1)CC2=O (stereo not drawn) 9.4%, COc1ccc(/C=C/C(=O)c2ccc(OC)cc2OC)cc1 2.1%, CCOC(=O)Nc1ccc2c(c1)N(C(=O)OC)c1ccccc1CC2 -3.2%, COC(=O)CSc1nc(C)cc(N2CCOCC2)n1 -3.4%, CC1(C)CC(CC(=O)O)(c2ccc(F)cc2)CCO1 (stereo not drawn) 3%, CCN1/C(=N\N)c2cccc3cccc1c23 -13%, O=S(=O)(/N=C/c1c(O)ccc2ccccc12)c1cccs1 27.7%
